Source: PubChem BioAssay AID1839 (Johns Hopkins Ion Channel Center, 2009)
The whole screen tested about 2,400 compounds, of which about 220 (9.2%) were called active. Many of the other results were omitted from the sample, so actives are more common in it than they were. Values without a mark were called inactive.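 Rule for the calls: active = signal change above the mean of dofetilide-free buffer controls plus 3 SD, so a positive margin; inactive = the rest.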

assay: thallium signal changes without hERG – cell-based, CHO-K1 parental line, FluxOR thallium flux, counter-screen for hERG block protection project, confirmation (AID 1839); settings: CHO-K1 parental cells, FluxOR thallium flux fluorescence; at 10 µM;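 note: compounds applied alone with no dofetilide to cells lacking hERG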

SMILES | signal change vs control minus 3*SD hit threshold (margin above threshold, higher = more increase)
CCc1ccc(NC(=S)NC(=O)c2c(-c3ccccc3Cl)noc2C)cc1 | -32.8%
COCCNC(=O)C(c1ccncc1)N(C(=O)Cn1nnc2ccccc21)c1ccc(OC)cc1 (stereo not drawn) | -24.4%
O=C(C1CC(=O)N(c2ccc3c(c2)OCCO3)C1)N1CCCC(C(F)(F)F)C1 (stereo not drawn) | -31.3%
COc1ccc(C(=O)CC(=O)C(=O)Nc2ccc(C)c(Cl)c2)cc1 | -23%
CCOc1ccc(N(CC)C(=O)COc2cc(=O)n(C)c3ccccc23)cc1 | -18.3%
Cc1cc(NC(=O)CCCn2cnc([N+](=O)[O-])n2)no1 | -28.2%
COc1ccc(C)cc1NC(=O)C(=O)NNC(=O)c1ccco1 | 23.7% (active)
O=C(CCc1ccccc1Cl)Nc1ccc(S(=O)(=O)N2CCOCC2)cc1 | -31.3%
O=c1c2ccccc2[nH]c(=S)n1C1CCCCC1 | -31.6%
Cc1ccccc1C(=O)NNC(=O)C(=O)Nc1cccc(Cl)c1C | -1.4%
O=C(NC(=S)Nc1ccccc1Cl)c1csnn1 | 39.6% (active)
COC(=O)C1=C(C)NC2=C(C(=O)CCC2)C1c1ccc(-c2ccsc2C(=O)OC)o1 (stereo not drawn) | -17.8%
Cc1ccc(Cn2nnc3c(=O)n(CC(=O)N4CCCc5ccccc54)cnc32)cc1 | -24.6%
CSc1nc2sc3c(c2c(=S)[nH]1)CC(C)(C)OC3 | 31.8% (active)
Cc1ccccc1C(=O)NNC(=O)c1cccc([N+](=O)[O-])c1 | -30%
O=C(NC(=S)N(CCCCO)C1CCCCC1)c1sc2ccccc2c1Cl | -27.6%
Cc1occc1C(=O)NNC(=S)NC(=O)COc1ccc(Cl)cc1Cl | -23.7%
COc1cc(NC(=O)c2ccccc2OCc2ccccc2)cc(OC)c1OC | -34.3%
CC(NC(=O)NC1CCCCC1)c1ccc2c(c1)OCO2 (stereo not drawn) | -5.4%
N#Cc1ccc(-c2nc3ccc(Br)cc3c(=O)n2O)cc1 | -5.1%
COC(=O)c1c(NS(=O)(=O)c2ccc3ccccc3c2)sc2c1CCCC2 | -22.4%
COc1cc(OC)cc(-c2nc3ccccc3c(=O)n2OC(=O)c2ccc(Br)cc2)c1 | -34.9%
CC(C)OC(=O)c1c(NS(=O)(=O)c2ccccc2)sc2c1CCCC2 | -18.4%
Cn1c(=S)[nH]c2scc(-c3cccs3)c2c1=O | 27.9% (active)
CN(C(=O)CSc1ncnc2sc(-c3ccccc3)cc12)C1CCS(=O)(=O)C1 (stereo not drawn) | 24.3% (active)

SMILES | signal change vs control minus 3*SD hit threshold (margin above threshold, higher = more increase)
O=C(Cn1nnc(-c2cccc(C(F)(F)F)c2)n1)N1CCCCCC1 | -29.6%
Oc1c(N=Nc2ccccn2)ccc2ccccc12 | -28.3%
COc1cccc(C=Nc2cc(C)cc(C)c2)c1O | -7.5%
O=C(NC(=S)Nc1ccccc1F)c1ccc(Br)o1 | 23% (active)
O=c1cc(-c2c(F)c(F)c(F)c(F)c2F)oc2ccccc12 | -13.6%
CN(C(=S)NC(=O)c1ccccc1)C1CCCCC1 | -23.6%
Cc1c(C#N)c(O)[nH]c(=O)c1N=Nc1ccc(Br)cc1C(=O)O | -28.4%
O=C(NC(=S)N1CCCCCC1)c1ccc(Cl)cc1Cl | -16.7%
COc1cccc2sc(Nc3nc(-c4ccccn4)cs3)nc12 | -29.4%
CCOc1ccc(NC(=O)CSc2nc3nc(C)cc(C)n3n2)cc1 | -31.5%
Cc1cc(C)cc(-n2ncc3c2CCCC3NC(=O)c2csnn2)c1 (stereo not drawn) | -40.3%
CCc1ccc2[nH]c(=O)c(-c3ccccc3)c(O)c2c1 | -28.9%
CCN(CC)c1ccc(NC(=S)NC(=O)c2cccs2)cc1 | -20.8%
CCCCNC(=O)c1onc(CSc2nc3ccccc3[nH]2)c1C(=O)NCCCC | -27.7%
C=CCn1c(=S)[nH]c2sc3c(c2c1=O)CCC3 | -7.2%
COC(=O)C1=NN(C(=O)c2cccc(Br)c2)C(O)(c2ccc(Cl)cc2)C1 (stereo not drawn) | 64.5% (active)
Fc1cccc(C2NN=C(c3ccccc3)S2)c1 (stereo not drawn) | -15.8%
COC(=O)c1sccc1NC(=O)CSc1ccccc1NS(=O)(=O)c1cc(Cl)ccc1Cl | -29.7%
O=C(O)c1ccc2c(c1)C(=O)N(c1cc([N+](=O)[O-])ccn1)C2=O | -24.2%
COC(=O)C1=C(C)N(CC2CCCO2)C(=O)/C1=C\c1ccc(O)cc1 (stereo not drawn) | -14.9%
CCCCOc1ccc(-c2c(C#N)c(N)[nH]c(=S)c2C#N)cc1 | -44.5%
Cn1c(=O)c2c(nc(Cl)n2CC(=O)N2CCCCC2)n(C)c1=O | -27.9%
CCCCCCCC/C=C\CCCCCCCC(=O)O | -20.7%
CCN(CCCn1c(=S)[nH]c2ncccc2c1=O)c1ccccc1 | -29.7%
O=C(NC(=S)N1CCN(c2ccccc2)CC1)c1ccccc1 | -8.7%

SMILES | signal change vs control minus 3*SD hit threshold (margin above threshold, higher = more increase)
CCCCOC(=O)Cn1c2ccc(OC)cc2c2nc3ccccc3nc21 | -28.3%
CCc1nc2sc3c(c2c(=S)[nH]1)CC(C)(C)OC3 | -18.6%
Cc1ccc(-c2nc3ccccc3c(=O)n2O)cc1 | -12.7%
CC1CCc2sc(-c3n[nH]c(=S)o3)cc2C1 (stereo not drawn) | -19.1%
CCCSc1cc(NCCOC(C)=O)c([N+](=O)[O-])c2nonc12 | -28.6%
CCCCCCC1CCC(C(=O)N2CCOCC2)CC1 (stereo not drawn) | -21.3%
COc1ccc(/C=C/c2cc(=O)c3cc(Cl)ccc3o2)cc1 | -32.9%
CCCN(CCC)C(=S)NC(=O)c1ccc(-c2ccccc2)cc1 | 18.5% (active)
CCn1c(O)c(N=NC(=O)CNC(=O)c2ccccc2F)c2ccccc21 | -28.7%
CCC(C)(C)NC(=O)c1ccc(Sc2nncn2C)c([N+](=O)[O-])c1 | -27.2%
CCOC(=O)C1CCN(C(=O)COC(=O)c2nn(C)c(=O)c3ccccc23)CC1 | -33.9%
O=C(NC(=S)Nc1nc2ccccc2s1)c1ccco1 | 9.2% (active)
CC1(C)CC(NC(=O)c2ccc(Cl)cc2Cl)CC(C)(C)N1 | -35.9%
CCOC(=O)c1n[nH]n2c1nc(=S)c1ccccc12 | 12.1% (active)
Cc1cc2ccccn2c1C(=S)NC(=O)c1ccccc1 | 2.8% (active)
O=C(N/N=C1/C(=O)c2cccc3cccc1c23)c1ccc(Cl)cc1 | 41.5% (active)
CC(C)(C)NC(=O)C(=O)NNC(=O)c1cccc(Br)c1 | -6.8%
COc1ccccc1NC(=O)C(=O)NNC(=O)COc1ccc2ccccc2c1 | 59.2% (active)
CCOc1ccccc1NC(=O)C(=O)CC(=O)c1ccc(OC)cc1 | -20.6%
Cc1cccc(/C=C2/S/C(=N/N=C3\CC4CCC3(C)C4(C)C)NC2=O)c1 (stereo not drawn) | -12.4%
Cc1ccc(N=Cc2cc(Cl)cc(Cl)c2O)nc1 | -26.6%
COc1ccc(-c2ccc(/C=N/NC(=O)c3cccnc3)o2)c([N+](=O)[O-])c1 | -34.4%
CC(=O)CSc1ncnc2sc3c(c12)CCC(C)C3 (stereo not drawn) | 49% (active)
COc1ccc(C(=O)NC(=S)N2CCC(C)CC2)cc1 | -29%
C/C(=N/NC(=O)c1cc2ccccc2cc1O)c1ccco1 | 3.4% (active)

SMILES | signal change vs control minus 3*SD hit threshold (margin above threshold, higher = more increase)
CC(C)CC(=O)Nc1ccc2c3c(cccc13)CC2 | -19.8%
O=C(Nc1ccccc1)OCCCCCOC(=O)Nc1ccccc1 | -25.4%
CC(/C=C1\SC(=S)N(NS(=O)(=O)c2ccccc2)C1=O)=C\c1ccccc1 | -11.8%
O=C(NC(=S)N1CCN(C/C=C/c2ccccc2)CC1)c1ccc(Cl)nc1 | -22.6%
CC(=O)Cn1c(=O)c2c(nc3n2CCCN3Cc2ccccc2)n(C)c1=O | -25.8%
Cc1ccsc1CN(C(=O)c1ccc([N+](=O)[O-])cc1)C1CCS(=O)(=O)C1 (stereo not drawn) | -32.2%
Nc1nc(O)c(N=Nc2ccc(S(N)(=O)=O)cc2)c(=O)[nH]1 | -32%
CN(C(=O)c1ccc(Cl)c(S(=O)(=O)N2CCOCC2)c1)c1ccccc1C(=O)O | -13.3%
COc1cccc(OC)c1C(=O)NC(=S)N1CCN(c2ccc(C(F)(F)F)cc2[N+](=O)[O-])CC1 | -46.3%
CC(/C=C1\SC(=S)N(c2ccc(C(=O)O)cc2)C1=O)=C\c1ccccc1 | -40.7%
CC(C)=CCCC1=CCC2C(=O)NNC(=O)C2C1 (stereo not drawn) | -33.3%
Cc1ccc(NC(=O)c2ccc3c(c2)OCO3)cc1Cl | -25.4%
Cc1cc(=S)[nH]c2c(C)cccc12 | -20%
Cc1ccc(/C=N/N2C(=O)c3ccccc3NC2c2ccc(C)cc2)cc1 (stereo not drawn) | -30%
CCOc1cc(/C=C2/C(=O)ON=C2C)ccc1O | -38.8%
O=C(Cn1nc(-c2ccccc2)c2ccccc2c1=O)Nc1ccc(O)cc1 | -37.1%
Cc1cccc(-n2cc(-c3ccccc3)[nH]c2=S)c1 | -28%
Cc1cccc(C(=O)NC(=S)NNC(=O)c2ccc(Cl)cc2)c1 | -44.5%
CC(C)CC(=O)Nc1nc(=S)ss1 | -30.3%
COc1ccc(C(=O)CC(=O)C(=O)Nc2ccccc2OC)cc1 | -25.2%
COc1ccc(N2C(=O)/C(=C/c3cccs3)NC2=S)cc1 | -29.8%
CCOC(=S)NC(=O)c1sc2ccccc2c1Cl | 3% (active)
CCCn1c(O)c(N=NC(=O)c2ccco2)c2ccccc21 | 29.8% (active)
